# The whole screen tested about 310,000 compounds, of which about 14,000 (4.5%) showed an effect of 50% or more. The effect is printed as a negative number. The sample as a whole holds a higher share of strong results than the screen did.
# Biological target: human ether-à-go-go-related gene (hERG) potassium channel (human, UniProt Q12809)
# Assay: primary screen, population patch clamp on CHO cells stably expressing hERG; higher = less effect of the substance
# 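Also: peak tail current of the secondary pulse compared with the same well before compound.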
# Sequence of human ether-à-go-go-related gene (hERG) potassium channel (Q12809 whole entry, looked up): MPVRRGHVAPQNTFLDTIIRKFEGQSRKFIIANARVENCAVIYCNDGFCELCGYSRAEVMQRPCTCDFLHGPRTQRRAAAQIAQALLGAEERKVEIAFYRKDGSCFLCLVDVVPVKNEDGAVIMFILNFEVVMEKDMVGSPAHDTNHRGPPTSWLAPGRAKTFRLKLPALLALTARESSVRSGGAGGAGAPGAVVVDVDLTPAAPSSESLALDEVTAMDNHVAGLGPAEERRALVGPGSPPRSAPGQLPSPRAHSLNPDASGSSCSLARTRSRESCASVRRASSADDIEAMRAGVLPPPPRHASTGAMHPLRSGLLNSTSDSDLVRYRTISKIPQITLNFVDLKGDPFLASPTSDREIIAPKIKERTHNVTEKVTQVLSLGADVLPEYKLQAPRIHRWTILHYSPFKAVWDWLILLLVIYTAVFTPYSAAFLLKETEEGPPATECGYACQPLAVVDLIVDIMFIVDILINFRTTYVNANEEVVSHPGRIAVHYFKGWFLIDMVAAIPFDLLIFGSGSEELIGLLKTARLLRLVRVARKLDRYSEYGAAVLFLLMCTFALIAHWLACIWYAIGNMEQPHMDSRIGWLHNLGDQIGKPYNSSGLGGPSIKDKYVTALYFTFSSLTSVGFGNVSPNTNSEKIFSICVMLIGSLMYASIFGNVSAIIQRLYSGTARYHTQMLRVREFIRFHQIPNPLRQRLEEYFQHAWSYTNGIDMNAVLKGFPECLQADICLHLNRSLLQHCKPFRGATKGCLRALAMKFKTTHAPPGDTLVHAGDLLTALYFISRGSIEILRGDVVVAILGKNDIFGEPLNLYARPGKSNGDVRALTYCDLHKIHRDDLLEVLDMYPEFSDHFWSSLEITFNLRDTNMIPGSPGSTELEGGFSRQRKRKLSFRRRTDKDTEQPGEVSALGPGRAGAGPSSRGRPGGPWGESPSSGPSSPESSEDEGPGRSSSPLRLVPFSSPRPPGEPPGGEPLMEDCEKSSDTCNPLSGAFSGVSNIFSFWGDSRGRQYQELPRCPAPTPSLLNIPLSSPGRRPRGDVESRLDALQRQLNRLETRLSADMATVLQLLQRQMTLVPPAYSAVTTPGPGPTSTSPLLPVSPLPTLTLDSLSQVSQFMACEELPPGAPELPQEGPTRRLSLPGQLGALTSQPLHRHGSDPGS
row,Structure (SMILES),"hERG current change (%, negative = inhibition) at 10uM [%]"
1,O=C(Nc1ccc2c(c1)OCO2)C1CCN(C(=O)c2ccc(Br)cc2)CC1,-70.5
2,CC(O/N=C/c1ccccc1OC(F)F)C(=O)Nc1cccc(S(=O)(=O)N2CCOCC2)c1 (centres unmarked),-33.9
3,CNC(=O)COC(=O)c1cc(NC(=O)c2ccco2)c(OC)c(OC)c1,2.4
4,CCCCCCOC(=O)C(C#N)c1nc2ccccc2nc1N1CCN(C)CC1 (centres unmarked),-74.7
5,CN1CCN(C(=O)Nc2ccc([N+](=O)[O-])cc2)CC1,-23.8
6,COc1ccc(CCNC(=O)C2CCCN(S(C)(=O)=O)C2)cc1OC (centres unmarked),12
7,OCC1(CCc2ccccc2)CCN(Cc2cc(F)ccc2-n2cccn2)CC1,-78.1
8,CC1CCN(c2nc(CN3CCCCC3)nc3scc(-c4ccccc4)c23)CC1,-75.5
9,CSCCC(NC(=O)c1ccc(Cl)cc1Cl)C(=O)OC(C)C(=O)NCc1ccco1 (centres unmarked),-51.8
10,Cc1nc(NCc2ccco2)c2c3c(sc2n1)CCC3,-24.3
11,CC1CCc2[nH]c3ccc(C(=O)N(C)CC(=O)Nc4ccccc4C(F)(F)F)cc3c2C1 (centres unmarked),4.13
12,COc1cc(NC(=O)Nc2ccc3c(c2)OCO3)cc(OC)c1OC,31.4
13,O=C(NCc1cccc(Cl)c1)c1cnccn1,-9.28
14,CCOc1ccc(C(=O)O/N=C(\N)c2ccc([N+](=O)[O-])cc2)cc1OCC,-6.93
15,COc1ccccc1C(=O)Nc1ccc2c(c1)CCCN2C(=O)c1ccccc1,-39.8
16,CCn1c(SCC(=O)N/N=C/c2ccccc2OCC(=O)O)nnc1-c1ccccc1,5.58
17,O=C(N/C(=C\c1ccc([N+](=O)[O-])cc1)C(=O)N1CCOCC1)c1ccco1,-69.2
18,O=C(CNc1ccc2c(c1)OCO2)N/N=C\c1ccccc1Cl,3.98
19,C#Cc1ccc(CN2CCC(N3CCC(C(=O)NCc4ccccn4)CC3)CC2)cc1,-72.2
20,CC1(C)Cc2c(sc3nc(-c4cccs4)n(N)c(=O)c23)CO1,-22.5
21,Nc1nnc(SCC(=O)Nc2ccc(Cl)c(C(=O)O)c2)s1,19.8

row,Structure (SMILES),"hERG current change (%, negative = inhibition) at 10uM [%]"
1,Cc1cccc(C)c1NC(=O)CSc1nnc(-c2ccco2)n1N,-4.1
2,O=c1c2c(-c3ccc([N+](=O)[O-])cc3)csc2nc2n1CCC2,-77.6
3,CCN(CC(=O)NC1CC1)S(=O)(=O)c1ccccc1,10
4,c1ccc(CNc2nc(-c3ccccn3)nc3ccccc23)cc1,-43.5
5,O=C(NC(=S)N1CCN(C/C=C/c2ccccc2)CC1)c1ccco1,-35
6,CC(C)(C)c1ccccc1NC(=O)COC(=O)CN1C(=O)NC2(CCCC2)C1=O,15.8
7,COc1ccc(N2C(=O)C3C(C2=O)C3(c2ccccc2)c2ccccc2)cc1 (centres unmarked),0.0654
8,O=C(NCc1cccnc1)c1ccc(-c2cc3ccccc3oc2=O)cc1,4.65
9,COCCNC(=O)c1ccc(C)c(NC(=O)C2=C(C)OCCS2)c1,21.1
10,COc1cccc(OCCNS(=O)(=O)c2cccc([N+](=O)[O-])c2)c1,-8.19
11,Cc1ccc(NC(=O)CSc2ccc3nnc(-c4cccnc4)n3n2)cc1,-53.1
12,O=C(NCCNC(=O)c1ccccn1)c1ccccc1,11.7
13,COc1ccc(CCNC(=O)C(=O)NCc2ccc(C)cc2)cc1OC,-1.57
14,COc1cc2c3nnc(-c4ccc(F)cc4)c-3cn(Cc3cccc(F)c3)c2cc1OC,29.7
15,CCCNC(=S)Nc1ccc(Nc2ccccc2)cc1,-15
16,Cc1ccsc1/C=C1\C(=O)NC(=S)N(C)C1=O,15.3
17,COc1cc(OC)c(-c2sc(Nc3ccccc3)n[n+]2-c2ccc(F)cc2)cc1OC.[Cl-],-0.831
18,COCCNC(=O)C(=O)c1c(-c2ccccc2)[nH]c2ccccc12,1.69
19,O=C(Cc1ccccc1)N/N=C/c1ccc(S(=O)(=O)[O-])o1,26.2
20,CCOc1ccc(OCCC(=O)OCC(=O)N2CCN(c3ccc(OC)cc3)CC2)cc1,6.92
21,CN(CCC#N)C(=O)COC(=O)[C@H](Cc1ccccc1)N1C(=O)c2ccccc2C1=O,-2.25

row,Structure (SMILES),"hERG current change (%, negative = inhibition) at 10uM [%]"
1,Cc1ccc(C(=O)Nc2ccc(N3CCN(C(=O)c4cccs4)CC3)cc2)c(Cl)c1,-5.13
2,COc1ccc(NC(=O)C(=O)N/N=C\c2ccc(CNC(=O)C(=O)Nc3ccc(C)c(C)c3)o2)c(OC)c1,9.12
3,O=C(Nc1ccccn1)C(NS(=O)(=O)c1cccc2nsnc12)c1ccccc1 (centres unmarked),-4.67
4,CCOc1ccc(NC(=O)CN2C(=O)NC(C)(c3ccc(OC(F)F)cc3)C2=O)cc1 (centres unmarked),-16.1
5,O=C(COC(=O)CNC(=O)c1ccc([N+](=O)[O-])o1)Nc1ncc(C(F)(F)F)cc1Cl,-58.3
6,COc1ccc(CC(=O)N2CCN(c3ccccn3)CC2)cc1OC,8.9
7,CCCOP(=O)(c1ccc(N(C)C)cc1)C(O)c1ccc(Cl)cc1 (centres unmarked),9.5
8,CSc1ncc(CN2CCc3c([nH]c4ccccc34)C2c2cccc(C)n2)cn1 (centres unmarked),-13.8
9,O=C(NCC1CCCO1)c1cn(Cc2ccccc2)nc1-c1ccccc1 (centres unmarked),-0.0253
10,O=S(=O)(c1cc(C(F)(F)F)ccc1Cl)N1CCN(c2ccccn2)CC1,-26.3
11,COc1ccccc1-c1c(C)nn2c(N3CCN(c4ccccc4OC)CC3)cc(C)nc12,3.75
12,COc1ccccc1NC(=O)C1CCOC1=O (centres unmarked),15.4
13,COC(=O)c1ccc(C2Nc3ccc(/C(C)=N/NC(=O)C(OC)c4ccccc4)cc3C3C=CCC32)cc1 (centres unmarked),-76.2
14,CC(C)Cn1nc(C(=O)Nc2cccc(S(=O)(=O)N3CCCC3)c2)c2ccccc2c1=O,-7.01
15,COc1cc2c3nnc(-c4ccccc4)c-3cn(Cc3ccc(F)cc3)c2cc1OC,-76.8
16,CC(CN1CCC(n2nccc2NC(=O)c2ccccc2Cl)CC1)c1ccccc1 (centres unmarked),-68.9
17,COc1ccc(Cl)cc1NC(=O)CSc1nc(C)cc(C)n1,-32.6
18,Cc1cc(NC(=O)C2CC(=O)N(c3ccccc3Cl)C2)no1 (centres unmarked),14.6
19,CC[n+]1c(/C=C/N(C)c2ccccc2)oc2ccccc21.O=S(=O)([O-])CCO,0.826
20,O=c1c2c(-c3ccc(Cl)cc3)csc2nc2n1CCC2,-28.9
21,CN(c1ccc(C(=O)N2CCOCC2)cc1)S(=O)(=O)c1ccc(Cl)cc1,-34.2

row,Structure (SMILES),"hERG current change (%, negative = inhibition) at 10uM [%]"
1,CN1C=CC2=C(C#N)C(N)C(C#N)(C#N)[C@H](c3ccccc3)[C@H]2C1 (some centres unmarked),-4.67
2,CC(C)c1cc(CNC(=O)C2CCC(=O)N(CCc3ccc(Cl)cc3)C2)on1 (centres unmarked),-68.1
3,COc1ccccc1Nc1nc(N)nc(CSC(=S)N2CC(C)CC(C)C2)n1 (centres unmarked),-9.46
4,CC(=O)N(Cc1cc(=O)[nH]c2ccccc12)c1cccc(C)c1,-8.96
5,O=C(Cc1ccccc1F)Nc1ccc(SC(F)F)cc1,14
6,CC(=O)Nc1ccc(CN2CCCC(C(=O)c3ccc(C(F)(F)F)cc3)C2)cc1 (centres unmarked),-77.3
7,COc1ccc(S(=O)(=O)N2CCCN(CC(=O)Nc3ccc(NC(C)=O)cc3)CC2)cc1,2.8
8,COc1ccc(S(=O)(=O)N2CCN(c3ccc4nnc(-c5ccc(F)cc5)n4n3)CC2)cc1,-19.4
9,O=S(=O)(Nc1cc(C(F)(F)F)ccc1N1CCOCC1)c1ccccc1,4.09
10,N/C(=N\OC(=O)COc1ccc2ccccc2c1Br)c1cccnc1,12.9
11,N#C/C(=N\Nc1ccccc1)C(=N)N1CCOCC1,-7.71
12,CN(CC(=O)Nc1ccc(S(=O)(=O)N2CCCC2)cc1)Cc1ccc(Cl)cc1Cl,10.8
13,COc1ccc(Cc2noc(CN(C)CC3CCN(Cc4ccccc4)CC3)n2)cc1OC,-22.9
14,CC1CCCCN1Cc1c(O)ccc2c(=O)c(-c3ccc(Cl)cc3Cl)coc12 (centres unmarked),-60.7
15,COc1ccc(N(CC(=O)Nc2ccc3c(c2)OCCO3)S(=O)(=O)c2c(C)noc2C)cc1,-6.74
16,COc1ccsc1C(=O)N1CCN(Cc2ccc3c(c2)OCO3)CC1,-16.5
17,Cl.O=C(OC1CCN(CCCl)CC1)C(c1ccccc1)c1ccccc1,11
18,COCCNC(=O)CN(c1ccc(C)cc1)S(=O)(=O)c1ccccc1,9.01
19,Cc1sc2nc(CN3CCCC3)nc(N3CCC(C(N)=O)CC3)c2c1C,-3.64
20,CCOC(=O)N1CCN(C(=O)c2nc3ccccc3s2)CC1,-0.815
